Data as given in PubChem BioAssay (NCATS).
Values joined by “and” are separate entries in the source; they are usually repeats but may differ in a detail not shown here. Equal values may be shown once. Inconclusive results are not listed. Where a call stands in place of a potency, no number is given. More than one record can exist for a structure, and the calls need not agree. Active and inactive are the calls of the source. Calls follow the shape of the dose curve; as a rule, active = well fitted curve in the direction sought with a large enough effect; inconclusive = small, poorly fitted or top-dose-only effect, or another doubt; inactive = no such curve, though single readings can be large; an effect the other way counts as inactive or inconclusive. Positions of bridges follow the written chain, without caps; N, C: chain ends. Non-standard residues stand in square brackets, D forms with d. Residues, ends and D or L forms follow the SMILES beside them. ξ: configuration not given here. *: point of attachment. Octanoyl(6-Me) = CCC(C)CCCCC(=O)*; ξThr(3R) = C[C@@H](O)C(N)C(=O)O; dDab = NCC[C@@H](N)C(=O)O; Dab = NCC[C@H](N)C(=O)O

Assays:
[1] = P-glycoprotein substrates identified in KB-8-5-11 adenocarcinoma cell line, qHTS therapeutic library screen (AID 1346987); also: nearly all actives have a fitted effect of over 65% in size
Method in brief: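 In this qHTS, P-gp-rich KB-8-5-11 cells received library compounds across a concentration range. Viability was quantified by luminescence after 72 h at 37 degree C.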

[2] = qHTS of pediatric cancer cell lines to identify multiple opportunities for drug repurposing: Primary screen for TC32 cells (AID 1347089); also: nearly all actives have a fitted effect of over 60% in size
Method in brief: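 Luminescent ATP read-out (CellTiter-Glo) of metabolically active TC32 cells after 48 h exposure. Concentration-response curves came from 11-point (MIPE, 0.78 nM–46 µM) or 8-point (NPC, 0.59 nM–46 µM) primary titrations; follow-up used 11 points.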

[3] = qHTS of pediatric cancer cell lines to identify multiple opportunities for drug repurposing: Primary screen for SJ-GBM2 cells (AID 1347091)
Method in brief: (§1)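 Viability measured as metabolically active cells via CellTiter-Glo luminescence following 48 hours of compound exposure, 11-point dilutions in confirmatory testing. 500-1,000 cells/well plated 5 hours before dosing; controls were DMSO and 2.3 µM bortezomib.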

[4] = NS1 protein of Zika virus - qHTS assay to identify small molecule inhibitors in human HEK 293 cells (AID 1347053); also: nearly all actives have a fitted effect of over 55% in size
Method in brief: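 Readout was TR-FRET using paired anti-NS1 antibodies after 24 h infection of HEK 293 cells with ZIKV MR766 (MOI = 0.5). Compound preceded virus by 1 h; reduced signal reflects lower NS1 expression.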

[5] = qHTS of pediatric cancer cell lines to identify multiple opportunities for drug repurposing: Primary screen for DAOY cells (AID 1347090); also: nearly all actives have a fitted effect of over 55% in size
Method in brief: as §1
Potency is read from the fitted curve at half-maximal effect.

SMILES | Potency [1] | Potency [2] | Potency [3] | Potency [4] | Potency [5]
Nc1ccc(C(=O)Nc2cccc(-c3nc(N4CCOCC4)c4oc5ncccc5c4n3)c2)cn1 | inactive and 9.2 µM (active) | inactive | 3.72 µM (active) | – | –
COC1=C2C[C@@H](C)C[C@H](OC)[C@@H](O)[C@@H](C)C=C(C)[C@H](OC(N)=O)[C@@H](OC)C=CC=C(C)C(=O)NC(=CC1=O)C2=O | 13.2 µM (active) | – | 0.743 µM (active) | – | –
O=C(O)c1ccc(Nc2ncc3c(n2)-c2ccc(Cl)cc2C(c2c(F)cccc2F)=NC3)cc1 | – | – | – | inactive | –
CC(=O)O[C@H]1C[C@@H]2CC[C@H]3[C@H]4C[C@H]([N+]5(C)CCCCC5)[C@@H](OC(C)=O)[C@@]4(C)CC[C@@H]3[C@@]2(C)C[C@H]1N1CCCCC1 | inactive | inactive | inactive | – | –
CC[C@H](CC[C@@H](C)[C@H]1CC[C@H]2[C@@H]3CC=C4C[C@@H](O)CC[C@]4(C)[C@@H]3CC[C@]12C)C(C)C | inactive | inactive | inactive | – | inactive
Cn1c(Nc2ccc(C(F)(F)F)cc2)nc2cc(Oc3ccnc(-c4ncc(C(F)(F)F)[nH]4)c3)ccc21 | 20.9 µM (active) | 16.5 µM (active) | 0.662 µM (active) | – | 18.7 µM (active)
O=C(C=CC=Cc1ccc2c(c1)OCO2)N1CCCCC1 | inactive | inactive | inactive | – | inactive
CN1CCCN(C(=O)c2cccc(-c3ccc(C=C4C(=O)Nc5ccc(Cl)cc54)o3)c2)CC1 | 16.6 µM (active) | – | 16.6 µM (active) | – | –
c1cc(CN2CCCNCCNCCCNCC2)ccc1CN1CCCNCCNCCCNCC1 | inactive | inactive | inactive | – | inactive
COc1ccc2c(c1OC)C(=O)OC2[C@H]1c2c(cc3c(c2OC)OCO3)CCN1C (some centres not stated) | 1.87 µM (active) | 1.04 µM (active) | 0.132 µM (active) | – | 0.469 µM (active)
CCOC(=O)[C@H](CCc1ccccc1)N[C@@H](C)C(=O)N1[C@@H](C(=O)O)C[C@H]2CCC[C@@H]21 | 10.5 µM (active) | – | 20.9 µM (active) | – | 14.8 µM (active)
CCN(CC)Cc1ccc2cc(COC(=O)Nc3ccc(C(=O)NO)cc3)ccc2c1 | 7.43 µM (active) | 5.87 µM (active) | 0.743 µM (active) | – | 2.96 µM (active)
c1cc(N[C@@H]2CCNC2)nc(-c2cnc3ccc(-c4cn[nH]c4)cn23)c1 | inactive | – | 16.6 µM (active) | – | –
COc1cc(N2CCC(C(N)=O)CC2)ccc1Nc1nc(N)c(Cl)c(Nc2ccccc2S(=O)(=O)C(C)C)n1 | inactive | 2.62 µM (active) | inactive | – | 0.187 µM (active)
Nc1ncn([C@@H]2O[C@H](CO)[C@@H](O)[C@@H]2O)c(=O)n1 | 11.8 µM (active) | – | 7.43 µM (active) | – | –
CC(=O)O[C@]1(C(C)=O)CC[C@H]2[C@@H]3C=C(C)C4=CC(=O)CC[C@]4(C)[C@@H]3CC[C@@]21C | inactive | – | 14.8 µM (active) | – | 7.43 µM (active)
C#C[C@]1(O)CC[C@@H]2[C@@H]3CCC4=CC(=O)CC[C@@H]4[C@H]3CC[C@@]21CC | inactive | inactive | inactive | – | inactive
COc1ccc(C=Cc2cc(OC)c(OC)c(OC)c2)cc1NC(=O)[C@H](N)CO | 0.0059 µM (active) | 0.0415 µM (active) | 0.001 µM (active) | – | 0.0093 µM (active)
CN(C)CC(=O)N1CCC(c2ccc(NC(=O)c3ncc(C#N)[nH]3)c(C3=CCCCC3)c2)CC1 | inactive | inactive | 18.7 µM (active) | – | –
CCCCCCCCc1ccc(CCC(N)(CO)CO)cc1 | 23.5 µM (active) | – | 14.8 µM (active) | – | –
NC(=O)N1CCC(CC(=O)N2CCC([C@H]3c4ncc(Br)cc4CCc4cc(Cl)cc(Br)c43)CC2)CC1 | 7.43 µM (active) | – | – | – | 23.5 µM (active)
C[C@H](NC(=O)Cc1cc(F)cc(F)c1)C(=O)N[C@H](C(=O)OC(C)(C)C)c1ccccc1 | 18.7 µM (active) | inactive | inactive | – | –
OCCNC1CCCc2c1[nH]c1ccc(-c3ccccc3)cc21 (configuration not stated) | 6.51 µM (active) | inactive | 23.5 µM (active) | – | inactive
CCOc1cc2ncc(C#N)c(Nc3ccc(OCc4ccccn4)c(Cl)c3)c2cc1NC(=O)C=CCN(C)C | – | – | – | inactive | –
CCCCCCCN(CC)CCCC(O)c1ccc(NS(C)(=O)=O)cc1 (configuration not stated) | – | inactive | – | inactive | inactive
Nc1ccn(C[C@@H](CO)OCP(=O)(O)O)c(=O)n1 | – | inactive | inactive | inactive | inactive

SMILES | Potency [1] | Potency [2] | Potency [3] | Potency [4] | Potency [5]
NC1=N[C@H]2[C@H](CS[C@H]2CCCCC(=O)O)N1 | – | inactive | inactive | inactive | inactive
CC(=O)OCC(=O)[C@@]12N=C(C)O[C@H]1C[C@H]1[C@@H]3CCC4=CC(=O)C=C[C@]4(C)[C@@H]3[C@@H](O)C[C@@]12C | – | inactive | inactive | inactive | inactive
Cc1[nH]c(C=C2C(=O)Nc3ccccc32)c(C)c1CCC(=O)O | – | 7.39 µM (active) | 0.935 µM (active) | inactive | 2.96 µM (active)
CCS(=O)(=O)Nc1ccc2[nH]c(O)c(C(=Nc3ccc(CN4CCCCC4)cc3)c3ccccc3)c2c1 | – | 0.131 µM (active) | – | 18.7 µM (active) | 7.43 µM (active)
CO[C@@H]1[C@@H](O)[C@H](O)[C@@H](n2c3c(Cl)cccc3c3c4c(c5c6cccc(Cl)c6[nH]c5c32)C(=O)NC4=O)O[C@@H]1CO | – | 0.294 µM (active) | 0.166 µM (active) | 0.118 µM (active) | 0.469 µM (active)
COc1cccc2c1C(=O)c1c(O)c3c(c(O)c1C2=O)C[C@@](O)(C(=O)CO)C[C@H]3O[C@H]1C[C@H](N)[C@H](O)[C@H](C)O1 | – | 0.93 µM (active) | 0.0526 µM (active) | 0.332 µM (active) | 0.935 µM (active)
O=C(C=CC#Cc1cccc(NS(=O)(=O)c2ccccc2)c1)NO | – | 7.39 µM (active) | 1.66 µM (active) | 13.2 µM (active) | 2.96 µM (active)
COc1ccc(C[C@@H](C)[C@@H](C)Cc2ccc(OC)c(OC)c2)cc1OC | – | 9.3 µM (active) | – | 0.833 µM (active) | 0.235 µM (active)
COc1cc([C@@H]2c3cc4c(cc3[C@@H](O[C@@H]3O[C@@H]5CO[C@@H](c6cccs6)O[C@@H]5[C@H](O)[C@@H]3O)[C@H]3COC(=O)[C@H]23)OCO4)cc(OC)c1O | – | 0.208 µM (active) | 0.118 µM (active) | 0.296 µM (active) | 0.372 µM (active)
O=C(O)C(=O)Nc1cccc(C2=NN=N[N]2)c1 | – | inactive | inactive | inactive | inactive
CC(=O)OCC(=O)[C@@]1(O)CC[C@H]2[C@@H]3CCC4=CC(=O)CC[C@]4(C)[C@@H]3C(=O)C[C@@]21C | – | inactive | inactive | inactive | inactive
Nc1cccc2c1C(=O)N(C1CCC(=O)NC1=O)C2=O (configuration not stated) | – | inactive | – | inactive | inactive
Cc1cc(-c2nnc3n2CCCCC3)c(C)n1-c1ccccc1 | – | inactive | inactive | inactive | inactive
CCC(C)CCCCC(=O)N[C@@H](CCN)C(=O)NC(C(=O)N[C@H](CCN)C(=O)N[C@@H]1CCNC(=O)C([C@@H](C)O)NC(=O)[C@@H](CCN)NC(=O)[C@@H](CCN)NC(=O)[C@@H](CC(C)C)NC(=O)[C@H](Cc2ccccc2)NC(=O)[C@H](CCN)NC1=O)[C@@H](C)O (stereo partly drawn) ({Octanoyl(6-Me)}-[Dab][ξThr(3R)][dDab][dDab][Dab]F[dL][dDab][dDab][ξThr(3R)]; lactam 4-C) | – | inactive | – | inactive | inactive
NS(=O)(=O)OC[C@@H]1C[C@@H](n2ccc3c(N[C@H]4CCc5ccccc54)ncnc32)C[C@H]1O | – | 1.65 µM (active) | 0.296 µM (active) | inactive | 0.59 µM (active)
c1ccc2c(Oc3nc(Nc4ccc(N5CCOCC5)cc4)c4ncn(C5CCCCC5)c4n3)cccc2c1 | – | inactive | – | inactive | inactive
CC[C@]12C=CCN3CC[C@@]4(c5cc([C@@]6(C(=O)OC)C[C@H]7C[C@@H](C(C)(F)F)CN(Cc8c6[nH]c6ccccc86)C7)c(OC)cc5N(C)[C@H]4[C@@](O)(C(=O)OC)[C@H]1OC(C)=O)[C@@H]32 | – | 0.0587 µM (active) | 0.001 µM (active) | 7.43 µM (active) | 0.0296 µM (active)
C[C@]12CCC(=O)C=C1[C@@H]1CC1[C@H]1[C@H]3[C@@H]4C[C@H]4[C@@]4(CCC(=O)O4)[C@@]3(C)CC[C@H]12 (some centres not stated) | – | inactive | – | inactive | inactive
O=C(C[C@@H]1CC=CCCC(=O)O[C@H](c2ccccc2)CNC1=O)NCc1ccc(Cl)cc1 | – | inactive | inactive | inactive | inactive
CN(C)c1ccc2cc(C(=O)N[C@@H](CCCN=C(N)CCl)C(=O)NCc3ccccc3)ccc2c1 | – | inactive | 20.9 µM (active) | inactive | 7.43 µM (active)
CCOC(=O)N1CCN([N+]([O-])=NOc2ccc([N+](=O)[O-])cc2C#N)CC1 | – | 3.7 µM (active) | – | 2.96 µM (active) | –
Cc1cc(Nc2ncc3c(n2)N(C)C(=O)N(c2cc(NC(=O)c4cccc(C(F)(F)F)c4)ccc2C)C3)n(C)n1 | – | 1.47 µM (active) | 0.296 µM (active) | inactive | 0.935 µM (active)
NC(=NCCCCCCN=C(N)N=C(N)Nc1ccc(Cl)cc1)N=C(N)Nc1ccc(Cl)cc1 | – | inactive | 13.2 µM (active) | inactive | 5.9 µM (active)
Cc1onc(-c2ccccc2)c1C(=O)N[C@@H]1C(=O)N2[C@@H](C(=O)O)C(C)(C)S[C@@H]12 | – | inactive | – | inactive | inactive
COc1ccc(S(=O)(=O)Nc2cc(-c3c(O)ccc4ccccc34)c(O)c3ccccc23)cc1 | – | inactive | – | inactive | –
Nc1nc2c(c(=O)[nH]1)N(C=O)[C@H](CNc1ccc(C(=O)N[C@@H](CCC(=O)O)C(=O)O)cc1)CN2 | – | inactive | inactive | inactive | inactive
